Laboratory results published in PubChem BioAssay (NCATS).
Inconclusive results are not listed. Entries that show only a call come without a potency. Active and inactive are the calls of the source. The call rests on the fitted dose curve; in most records, active means well fitted inhibition curve with a large enough effect; inconclusive means small, poorly fitted or top-dose-only effect; inactive means flat fitted curve, though single readings scatter.

Each molecule was assayed against Calcium and integrin-binding protein 1 (Homo sapiens) (UniProt Q99828) (assay: Primary qHTS for Identification of Calcium Integrin Binding Protein 1 (CIB1) Competitor (AID 1508620;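 further: GST tagged CIB1 binding a fluorescein labelled alphaIIb integrin peptide tracer; top concentration of the series differs between compounds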)). Settings: CIB1-GST / FITC-alphaIIb peptide fluorescence polarization; series mostly up to 114 µM.
Sequence of Calcium and integrin-binding protein 1 (Homo sapiens) (Q99828 whole entry, looked up): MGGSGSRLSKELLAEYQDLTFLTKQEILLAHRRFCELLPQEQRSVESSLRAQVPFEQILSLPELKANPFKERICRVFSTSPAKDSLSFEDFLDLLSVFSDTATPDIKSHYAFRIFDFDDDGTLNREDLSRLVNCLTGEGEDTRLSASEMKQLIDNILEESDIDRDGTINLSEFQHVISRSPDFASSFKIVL
Procedure, shortened: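 Fluorescence polarization competition: CIB1-GST (1 uM final) preincubated with compound 15 min at room temperature, then FITC-labeled alphaIIb peptide (100 nM final) added for another 15 min. Polarization read at Ex 480/Em 540.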

| SMILES | Potency |
| --- | --- |
| O=C(O)CN1C(=O)/C(=C/c2ccc(-c3cccc(Cl)c3)o2)SC1=S | inactive |
| FC(F)(F)c1ccccc1-c1nc(NCc2ccc(-c3cccnc3)cc2)c2[nH]cnc2n1 | inactive |
| COc1cccc(OC)c1C1=Nn2c(nnc2-c2ccccc2O)SC1 | inactive |
| O=C(Cn1nc(-c2ccc(OC(F)(F)F)cc2)ccc1=O)NCCc1ccccc1 | inactive |
| Nc1ccc(NC(=O)Nc2nnc(-c3ccncc3)s2)cc1C(F)(F)F | inactive |
